{"source": "PubChem BioAssay (NCATS)", "note": "“And” between values parts separate entries of the source, which are not always exact repeats. Equal values may be shown once. Results filed as inconclusive are left out. A number with no mark means an inactive call. The source made the active and inactive calls. Calls come from the whole dose curve; as a rule, active = well fitted inhibition curve with a large enough effect; inconclusive = small, poorly fitted or top-dose-only effect; inactive = no such curve, though single readings can be large or run the other way. Positions of bridges follow the written chain, without caps; N, C: chain ends. Non-standard residues stand in square brackets, D forms with d. Residues, ends and D or L forms follow the SMILES beside them. ξ: configuration not given here. *: point of attachment. Octanoyl(6-Me) = CCC(C)CCCCC(=O)*; ξThr(3R) = C[C@@H](O)C(N)C(=O)O; dDab = NCC[C@@H](N)C(=O)O; Dab = NCC[C@H](N)C(=O)O", "data": [{"test": "Primary qHTS for inhibitors of nuclear receptor binding SET domain protein 2 (NSD2) in an RCH-ACV wild type WT cells (2C) (AID 1645877); note: nearly all actives have a fitted effect of over 70% in size; note: potency is the fitted concentration of half-maximal effect; for activity change, negative = cell killing: % is set by controls: 0 for no effect and ±100 for the full control effect", "conditions": "RCH-ACV NSD2 WT (2C) viability, CellTiter-Glo, 72 h; series mostly up to 44.9 µM; activity change, negative = cell killing: at the top concentration", "units": {"activity change, negative = cell killing": "%"}, "values": [{"smiles": "C[C@H](CCC(=O)O)[C@H]1CCC2C3C[C@H](O)[C@@H]4C[C@H](O)CC[C@]4(C)C3CC[C@@]21C", "note": "(some centres not stated)", "activity change, negative = cell killing": 9.47}, {"smiles": "c1coc(CNc2ncnc3nc[nH]c23)c1", "activity change, negative = cell killing": -16}, {"smiles": "NC(=O)c1cccc(-c2cccc(OC(=O)NC3CCCCC3)c2)c1", "activity change, negative = cell killing": -20.9}, {"smiles": "Cc1cn([C@@H]2O[C@H](CO)[C@@H](O)[C@H]2F)c(=O)[nH]c1=O", "activity change, negative = cell killing": 9.16}, {"smiles": "C[C@H](O)[C@@H]1C(=O)N2C(C(=O)O)=C(S[C@@H]3CN[C@H](CNS(N)(=O)=O)C3)[C@@H](C)[C@@H]12", "activity change, negative = cell killing": -3.49}, {"smiles": "CCc1nc(-c2cccc(C)c2)c(-c2ccnc(NC(=O)c3ccccc3)c2)s1", "Potency": "16.3 µM (active)"}, {"smiles": "CC(O)(C#Cc1ccc2c(c1)N(c1nc(N)ncc1Cl)CC2)c1nccs1", "note": "(configuration not stated)", "Potency": "13.2 µM (active)"}, {"smiles": "COc1cc([C@@H]2c3cc4c(cc3[C@H](O)[C@H]3COC(=O)[C@@H]23)OCO4)cc(OC)c1OC", "Potency": "0.417 µM (active)"}, {"smiles": "CC(C)Oc1ccc(C(=O)N[C@H](CNC(=O)CN(C)C)Cc2ccc(-c3cn4cccc([C@H](C)O)c4n3)cc2)cc1Cl", "Potency": "0.059 µM (active)"}, {"smiles": "Cc1ccc(O)c(C(CCN(C(C)C)C(C)C)c2ccccc2)c1", "note": "(configuration not stated)", "outcome": "inactive"}, {"smiles": "O=C1NC(O)CCN1[C@@H]1O[C@H](CO)[C@H](O)[C@H]1O", "note": "(some centres not stated)", "outcome": "inactive"}, {"smiles": "CS(=O)(=O)N1CCc2c(-c3cnc(N)nc3)nc(N3CCOCC3)nc21", "Potency": "459 nM (active) and 468 nM (active)"}, {"smiles": "CN(C)CC(=O)N1CCC(c2ccc(NC(=O)c3ncc(C#N)[nH]3)c(C3=CCCCC3)c2)CC1", "Potency": "10.3 µM (active) and 9.34 µM (active)"}, {"smiles": "COc1ccc(S(=O)(=O)Nc2cccnc2Nc2ccc(O)cc2)cc1", "Potency": "9.34 µM (active)"}, {"smiles": "CCCCCCCN(CC)CCCC(O)c1ccc(NS(C)(=O)=O)cc1", "note": "(configuration not stated)", "activity change, negative = cell killing": -1.02}, {"smiles": "CCNC(=O)c1cc2c(-c3cc(OCCN4CCCC4)c(Cl)cc3Cl)nc(N)nc2s1", "Potency": "0.512 µM (active)"}, {"smiles": "CC(C)C[C@H](NC(=O)CNC(=O)c1cc(Cl)ccc1Cl)B1OC(=O)CC(CC(=O)O)(C(=O)O)O1", "note": "(some centres not stated)", "Potency": "0.118 µM (active)"}, {"smiles": "CCC(C(=O)O)C1CCC(C)C(C(C)C(O)C(C)C(=O)C(CC)C2OC3(C=CC(O)[C@@]4(CC[C@](C)(C5CC[C@@](O)(CC)C(C)O5)O4)O3)C(C)CC2C)O1", "note": "(some centres not stated)", "Potency": "0.417 µM (active)"}, {"smiles": "CN1C(C(=O)Nc2ccccn2)=C(O)c2sc(Cl)cc2S1(=O)=O", "activity change, negative = cell killing": -3.39}, {"smiles": "Nc1nc(N)c2nc(-c3cccc(O)c3)c(-c3cccc(O)c3)nc2n1", "Potency": "13 µM (active) and 16.6 µM (active)"}, {"smiles": "CCCCCCCCc1ccc(CCC(N)(CO)CO)cc1", "Potency": "8.33 µM (active)"}, {"smiles": "CCC(C)CCCCC(=O)N[C@@H](CCN)C(=O)NC(C(=O)N[C@H](CCN)C(=O)N[C@@H]1CCNC(=O)C([C@@H](C)O)NC(=O)[C@@H](CCN)NC(=O)[C@@H](CCN)NC(=O)[C@@H](CC(C)C)NC(=O)[C@H](Cc2ccccc2)NC(=O)[C@H](CCN)NC1=O)[C@@H](C)O", "note": "(stereo partly drawn) ({Octanoyl(6-Me)}-[Dab][ξThr(3R)][dDab][dDab][Dab]F[dL][dDab][dDab][ξThr(3R)]; lactam 4-C)", "activity change, negative = cell killing": 1.37}, {"smiles": "COc1ccc([C@@H]2CNC(=O)C2)cc1OC1CCCC1", "activity change, negative = cell killing": 8.29}, {"smiles": "O=C(O)CCCCC(CCSCc1ccccc1)SCc1ccccc1", "note": "(configuration not stated)", "activity change, negative = cell killing": -14.1}, {"smiles": "Cc1cc(Nc2ncc3c(n2)N(C)C(=O)N(c2cc(NC(=O)c4cccc(C(F)(F)F)c4)ccc2C)C3)n(C)n1", "Potency": "0.132 µM (active)"}, {"smiles": "CCOc1cc2c(c(F)c1OCC)C(=N)N(CC(=O)c1cc(N3CCOCC3)c(OC)c(C(C)(C)C)c1)C2", "Potency": "16.3 µM (active)"}, {"smiles": "C[C@@H](Cc1cc2c(c(C(N)=O)c1)N(CCCO)CC2)NCCOc1ccccc1OCC(F)(F)F", "activity change, negative = cell killing": -28.4}, {"smiles": "O=S(=O)(O)CCSSCCS(=O)(=O)O", "activity change, negative = cell killing": 9.79}, {"smiles": "O=C(O)CCCCCC(=O)NN=C1CCCC1", "outcome": "inactive"}, {"smiles": "CC(C)NC[C@@H](C(=O)N1CCN(c2ncnc3c2[C@H](C)C[C@H]3O)CC1)c1ccc(Cl)cc1", "Potency": "2.63 µM (active)"}, {"smiles": "C=CC(=O)N1CCc2ccc(-n3c(=O)ccc4cnc5ccc(-c6cnn(C)c6)cc5c43)cc21", "Potency": "0.323 µM (active)"}, {"smiles": "c1ccc(CNc2nc(NCc3ccccc3)c3ccccc3n2)cc1", "Potency": "5.9 µM (active)"}]}]}
